This is a sample that favours compounds with a hit; in the whole collection about 12% have one here.
L3MBTL1 block: inhibitors of human L3MBTL1 | AlphaScreen L3MBTL1–H3K9me1 peptide binding | AID 485360 | Potency, µM (series often up to 57.1 µM), most hits filed as inhibitors | Q9Y468 | 230,000 tested, 0.66% active; also: nearly all actives have a fitted effect of over 60% in size
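AlphaScreen proximity signal between nickel-chelate acceptor and streptavidin donor beads (final 10 ug/mL) reports binding of 50 nM L3MBTL1 to 75 nM biotin-H3 K9me1 peptide; complex incubated with compounds 30 min at room temperature; cefsulodin titration as control.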
G9a block: blocks human histone lysine methyltransferase G9a | Potency, µM (doses to about 102 µM), actives largely listed as inhibitors | Q96KQ7 | 350,000 tested, 8.8% active | G9a H3K9 monomethylation, AlphaScreen, 2 h | AID 504332; also: nearly all actives have a fitted effect of over 75% in size
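AlphaScreen detection with an anti-monomethyl H3K9 antibody quantified product after a 2 h room-temperature reaction containing 500 nM biotinylated H3K9 peptide, 20 µM SAM and 20 nM enzyme, which had been preincubated 15 min with compound.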
JMJD2A Tudor: blocks the human JMJD2A Tudor domain; AlphaScreen JMJD2A-Tudor / H3K4me3 peptide binding; Potency, µM (titrated, usually from 114 µM), usual class: inhibitors; 390,000 tested, 4.4% active; AID 504339; also: nearly all actives have a fitted effect of over 50% in size
Target sequence (O75164 whole entry, looked up, the tested form may be a part): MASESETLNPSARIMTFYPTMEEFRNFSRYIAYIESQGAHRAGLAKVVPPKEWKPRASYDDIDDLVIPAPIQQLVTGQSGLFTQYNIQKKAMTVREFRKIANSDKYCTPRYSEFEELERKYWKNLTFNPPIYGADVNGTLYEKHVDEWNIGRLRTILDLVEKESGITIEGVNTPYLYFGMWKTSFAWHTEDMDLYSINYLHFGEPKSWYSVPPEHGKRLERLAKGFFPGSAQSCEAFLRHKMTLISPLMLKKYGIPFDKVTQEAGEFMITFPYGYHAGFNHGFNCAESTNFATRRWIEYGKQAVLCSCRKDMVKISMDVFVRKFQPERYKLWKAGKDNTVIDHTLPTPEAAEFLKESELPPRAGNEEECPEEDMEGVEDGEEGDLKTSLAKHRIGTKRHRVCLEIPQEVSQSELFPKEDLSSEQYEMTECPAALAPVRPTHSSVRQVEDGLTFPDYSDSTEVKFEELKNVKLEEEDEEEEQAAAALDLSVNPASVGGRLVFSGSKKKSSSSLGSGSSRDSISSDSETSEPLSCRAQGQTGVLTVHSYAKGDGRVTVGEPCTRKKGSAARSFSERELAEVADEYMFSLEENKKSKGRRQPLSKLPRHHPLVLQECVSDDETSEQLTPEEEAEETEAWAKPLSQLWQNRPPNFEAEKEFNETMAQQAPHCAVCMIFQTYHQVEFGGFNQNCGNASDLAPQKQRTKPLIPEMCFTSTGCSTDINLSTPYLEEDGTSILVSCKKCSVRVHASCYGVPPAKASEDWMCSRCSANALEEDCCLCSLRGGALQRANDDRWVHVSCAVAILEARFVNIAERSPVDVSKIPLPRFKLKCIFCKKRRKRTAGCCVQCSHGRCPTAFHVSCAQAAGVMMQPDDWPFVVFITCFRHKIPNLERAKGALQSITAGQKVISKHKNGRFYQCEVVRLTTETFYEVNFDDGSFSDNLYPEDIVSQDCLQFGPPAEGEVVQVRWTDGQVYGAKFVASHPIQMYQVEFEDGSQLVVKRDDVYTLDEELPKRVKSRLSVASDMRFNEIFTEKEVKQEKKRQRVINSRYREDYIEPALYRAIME
BAZ2B inh: blocks human BAZ2B. Potency, µM (highest dose often 114 µM), actives largely listed as inhibitors. Q9UIF8. AlphaScreen BAZ2B-H3K14Ac peptide displacement. 360,000 tested, 4.4% active; also: nearly all actives have a fitted effect of over 60% in size
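Inhibition is scored as reduced AlphaScreen emission. The BAZ2B/b-H3(5-23)K14Ac complex (50 nM each) in PBS pH 7.4, 0.01% Tween-20 meets compound (up to 110 uM) for 30 min at RT before bead addition.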
Sfp inh: blocks B. subtilis Sfp PPTase activity; Q9F4F7; Biochemical Sfp PPTase activity, qHTS; Potency, µM, hits mostly inhibitors; 310,000 tested, 3.5% active; AID 1490;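 also: the enzyme is Sfp with the accession as filed and its product quenches rhodamine fluorescence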
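After 15 min at room temperature with compound, 15 nM Sfp received 5 uM rhodamine-CoA plus 12.5 uM BHQ-2-ybbR (50 mM Hepes pH 7.6, 10 mM MgCl2). Rate came from the fluorescence difference over 30 min, ex 525/em 598 nm.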
HP1b binding inh: blocks HP1-beta chromodomain binding to methylated histone tails; 390,000 tested, 0.56% active; P83916; Potency, µM (top dose mostly 114 µM), usual class: inhibitors; AlphaScreen HP1-beta / biotin-H3K9me3 peptide binding; also: nearly all actives have a fitted effect of over 70% in size
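HP1-beta protein (50 nM final) preincubated 30 min at room temperature with biotinylated H3(1-18)K9me3 peptide (50 nM) in PBS pH 7.4, 0.01% Tween-20, then compound added for 30 min. AlphaScreen streptavidin donor/nickel chelate acceptor beads (10 ug/mL final), 30 min dark, luminescence read.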
Numbers stand for hits; . = inactive; ? = inconclusive; / = no result given; ! = not active in a repeat; [ ] = another dose, or the depositor's remark. Calls follow the shape of the dose curve; as a rule, active = well fitted curve in the direction sought with a large enough effect; inconclusive = small, poorly fitted or top-dose-only effect, or another doubt; inactive = no such curve, though single readings can be large; an effect the other way counts as inactive or inconclusive.

SMILES	L3MBTL1 block	G9a block	JMJD2A Tudor	BAZ2B inh	Sfp inh	HP1b binding inh
CCOC(=O)c1ccc2[nH]c3c(c2c1)CCCC3	.	35µM	.	32µM	.	?
COc1ccc(/C=C(\NC(=O)c2ccc([N+](=O)[O-])cc2)C(=O)NCCCn2ccnc2)cc1	/	.	.	?	.	.
Cn1nnnc1SCC(=O)c1ccc(Br)s1	.	/	.	.	.	.
COc1ccc(-c2cc(C(F)(F)F)nc(NCc3ccccc3)n2)cc1	/	.	.	.	/	.
Cc1ccc(-c2c(C(=O)N/N=C/c3ccco3)nnn2-c2nonc2N)cc1	/	.	.	.	.	.
COc1ccc(-c2nc(CS(=O)CC(=O)NC3CCCCC3)c(C)o2)cc1OC (centres undefined)	/	?	.	.	.	.
COc1ccc(NC(=O)CN(CC(=O)Nc2ccc(OC)cc2)C(C)(C)CO)cc1	/	70.8µM	.	.	.	.
NNC(=O)c1sc2cc(C(F)(F)F)cnc2c1-c1ccccn1	.	5.6µM	.[11.4 µM]	?	.	.
COc1ccc(CNC(=O)C(C#N)c2nc3ccccc3nc2N2CCCC2)cc1 (centres undefined)	.	.	.	.	.	.
COC(=O)C(C)(N)Cc1ccc(O)cc1 (centres undefined)	.	25µM!	.	.	/	.
CC1(C)SC2C(N3C(=O)C(c4ccccc4)NC3(C)C)C(=O)N2C1C(=O)O (centres undefined)	/	.[2.33 µM]	/	/	?	/
CN(Cc1ccccc1)C1CCN(Cc2ccccc2[N+](=O)[O-])CC1	.	17.8µM	11.2µM	20µM	79.4µM	?
O=C(O)c1ccc(N/N=C2/CCSc3ccc(F)cc32)cc1	/	50.1µM	?	?	.	.
CCN(CC)CCN1c2ccccc2Sc2ccccc21	/	?	2.8µM	71µM	.	45µM
CC(=O)Nc1ccc(S(=O)(=O)Nc2ncccn2)cc1	?	.	.	/	.	.
CC(C)/C=N/Nc1nc(-c2ccc(Br)cc2)cs1	.	.	.	?	79µM	.
Cc1c(C(=O)c2ccc(F)cc2F)c2ccccn2c1CCC#N	/	8.9µM	.	18µM	?	.
COc1ccccc1N1CCN(c2ncnc3c2nnn3C)CC1	/	.	.	.	/	.
CCCCCCCc1cc2c(cn1)=C(OC)C(C)(OC(C)=O)C(=O)C=2Cl (centres undefined)	/	/	/	/	.	/
COc1ccc(O)c(N)c1	/	7.94µM	/	50.1µM	56.2µM	/
O=C(Cc1ccccc1)NC(NNc1ccccc1)(C(F)(F)F)C(F)(F)F	.	10µM	?	.	.	?
COc1ccccc1-n1c(-c2cccnc2)n[nH]c1=S	.	3.2µM	4.5µM	.	50µM	.
Nc1nc(CN2CCc3ccccc3C2)nc(Nc2ccccc2)n1	.[11.4 µM]	?	79µM	50µM	.	.
CCOC(=O)CNCCC(=O)c1ccc(Br)cc1	.	7.08µM	?	?	.	.
CCOC(=O)Cn1c(CN2CCN(c3ccc(OC)cc3)CC2)nc2c1c(=O)[nH]c(=O)n2C	/	?	.	.	/	.
SMILES	L3MBTL1 block	G9a block	JMJD2A Tudor	BAZ2B inh	Sfp inh	HP1b binding inh
Cc1cccc(C)c1Nc1nnc(SCC(=O)Nc2ncc(C(F)(F)F)cc2Cl)s1	.	2.2µM	25µM	.	.	.
Cc1cccc(N2CCN(C(=O)C3CCCN(S(=O)(=O)c4cccc5nsnc45)C3)CC2)c1C (centres undefined)	/	?	.	/	/	.
C=CCN1CCc2cc(O)c(O)cc2C(c2ccccc2)C1 (centres undefined)	.	10µM	.	.	/	.
COc1ccc(N2C(=O)/C(=C/c3ccc([N+](=O)[O-])cc3)C=C2c2ccccc2)cc1	.	/	2.8µM	2.2µM	.	3.2µM
c1ccc(CSc2nnc(-c3cccs3)n2Cc2ccco2)cc1	.	?	.	.	.	.
COc1cccc(OCCNc2cc(N3CCOCC3)ccc2[N+](=O)[O-])c1	.	?	.	?	.	.
COc1cccc(NC(=O)Cn2c(=O)n(-c3ccc(C)cc3)c(=O)c3ccccc32)c1	/	.	.	.	/	.
O=C1c2ccccc2-c2onc3c(N4CCN(CCO)CC4)cc(N4CCN(C(=O)c5ccco5)CC4)c1c23	/	28µM	25µM	16µM	5µM	?
CC(=O)N/C(=C\c1ccc(C)o1)C(=O)NCc1ccccc1	.	70.8µM	.	.	.	.
COc1ccccc1N1CCN(CCCCNS(=O)(=O)c2cccc3c(N(C)C)cccc23)CC1	/	27µM	/	/	/	/
CC(=O)Nc1ccc(C(=O)Nc2nc(-c3cccnc3)cs2)cc1	.	4µM	.	.	?	.
CCN1CCN(CC(=O)c2ccc(OC)cc2)CC1	.	44.7µM	.	.	.	.
Cc1ccc2c(c1)-c1onc(C(=O)N3CCN(c4cc(Cl)ccc4C)CC3)c1CO2	/	.	.	.	/	.
CNC(=O)[C@H]1O[C@@H](n2cnc3c(NCc4ccc(N)cc4)ncnc32)[C@H](O)[C@@H]1O	/	.	/	/	.	/
Cc1ccc2sc(N(Cc3cccnc3)C(=O)CCOc3ccccc3)nc2c1C	/	.	.	.	/	.
Cc1ccc(-n2c(C)nc3ncnc(-c4ccccc4)c32)cc1	.	.	.	.	.	.
O=C(N/C(=C\c1ccc(-c2ccccc2)o1)C(=O)N1CCOCC1)c1ccccc1	.	50µM	56µM	.	.	.
Cc1cc(-c2ccccc2)nc2cc(C(N)=O)nn12	.	28.2µM	.	.	.	.
O=C(c1ccc2c(c1)N(Cc1ccccc1)C(=O)c1ccccc1S2(=O)=O)N1CCc2ccccc21	/	.	.	.	/	.
CC(C)CNc1cc(N2CCCC2)ccc1[N+](=O)[O-]	.	11.2µM	?	?	.	.
Cc1cc(C)c2c(-c3ccc(-c4ccc(C(F)(F)F)cc4)cc3)cc(=O)oc2c1	/	.	/	/	.	/
COc1ccc(NC2CCN(C3CC(=O)N(c4ccc(F)c(Cl)c4)C3=O)CC2)cc1 (centres undefined)	.	?	?	45µM	.	?
C#CCOCCOCCOCCNc1nc(N2CCN(C(=O)[C@H](CCC(=O)O)n3cc(C(N)[C@H](C)CC)nn3)CC2)nc(N2CCN(C(=O)[C@H](Cc3cc4ccccc4[nH]3)n3cc(C(N)[C@H](C)CC)nn3)CC2)n1 (some centres undefined)	.	.[12.7 µM]	/	50.1µM	.	/
CN(C)/C=C1/Sc2ccccc2C1=O	.	.	.	?	.	.
NS(=O)(=O)c1ccc(Nc2nc(-c3cccc([N+](=O)[O-])c3)cs2)cc1	.	39.8µM	.	.	31.6µM	.
Cc1nc(SCC(=O)N2CCN(C(=O)c3ccco3)CC2)c2c(C)c(C)sc2n1	.	.	.	.	.	.
O=[N+]([O-])c1ccc(C2CN=C(Nc3ccccc3)S2)cc1 (centres undefined)	/	44.7µM	.	?	.	.
